High-throughput results: PubChem, National Center for Advancing Translational Sciences (NCATS)
Rows were chosen to be rich in hits. Some 19% of all compounds tested hit in one or more screens of this group.
AMA1 RON2 block = qHTS for Inhibitors of AMA1-RON; Towards Development of Antimalarial Drug Lead: Primary Screen | AlphaScreen AMA1-biotinylated RON2 peptide binding | hit rate 0.2% among 360,000 | AID 720542, 2013 | Potency, µM (series often up to 58.2 µM), for inactives: at the highest dose activity change, negative = inhibition, hits mostly inhibitors | Plasmodium falciparum AMA1 (3D7) - RON2 peptide interaction;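 further: potency means the concentration at half of the fitted maximal effect; 0% = vehicle wells and -100% = peptide control; nearly all actives have a fitted effect of over 45% in size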
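AMA1 (3D7) with his tag at 25 nM final met compounds first, then biotinylated RON2 peptide at 25 nM; detection used donor plus acceptor beads, 10 µg/mL apiece, read by AlphaScreen after 30 min at room temperature.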
SARS PLpro yeast = qHTS of Yeast-based Assay for SARS-CoV PLP; hit rate 0.19% among 330,000; S. cerevisiae expressing SARS-CoV PLpro, growth rescue; Potency, µM (doses to about 32.9 µM), inactives show top-dose activity, positive = growth rescue, hits mostly activators; calls by dose curve; further: potency means the concentration at half of the fitted maximal effect; 0% is about no effect; nearly all actives have a fitted effect of over 55% in size
Pf growth 48h = Primary qHTS for delayed death inhibitors of the malarial parasite plastid, 48 hour incubation | hit rate 5.9% among 310,000 | P. falciparum luciferase growth in erythrocytes, 48 h | Potency, µM (series often up to 28.7 µM), without a hit: top-dose activity change, negative = inhibition, usual class: inhibitors; further: potency means the concentration at half of the fitted maximal effect; on the % scale 0 is the no-effect control and ±100 the full control effect
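A one-generation exposure of luciferase-tagged malaria parasites in RPMI 1640/Albumax erythrocyte culture, 37 C and 5% CO2. Inhibition is inferred from decreased luminescence after adding detection reagent.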
Pf growth 96h = Primary qHTS for delayed death inhibitors of the malarial parasite plastid, 96 hour incubation; Potency, µM (top dose mostly 28.7 µM), for inactives: at the top dose activity change, negative = inhibition, most hits filed as inhibitors; hit rate 6.9% among 320,000; P. falciparum luciferase reporter growth, 96 h; further: potency means the concentration at half of the fitted maximal effect; on the % scale 0 is the no-effect control and ±100 the full control effect
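Delayed-death screen, second-generation endpoint: infected erythrocytes, 2% hematocrit, 0.05% parasitemia final; 96 hours at 37 C, 5% CO2; luciferase detection reagent; luminescence decrease equals reduced growth.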
Shiga inhibitor = A qHTS for Small Molecule Inhibitors of Shiga Toxin | inhibition, % at 38.7 µM | hit rate 9.2% among 290,000 | Vero cells, Shiga toxin protein synthesis inhibition reporter; in the data active means inhibition mostly above about 28%, no sharp cut-off; inactive means mostly below about 43%; further: 0% is about no effect
Cycloheximide cs = Cycloheximide Counterscreen for Small Molecule Inhibitors of Shiga Toxin. AID 2314, 2010. cell reporter, cycloheximide protein synthesis inhibition counterscreen. hit rate 12% among 300,000. max response, %; in the data active means max response mostly above about 13%, no sharp cut-off; inactive means mostly below about 14%; further: read at 38.3 µM for the half of the compounds with a filed dose; 0% is about no effect
* hit, by the source's call; ? = inconclusive; / = not tested or not shown. Unless noted, the call rests on the fitted dose curve; in most records, active means well fitted curve in the direction sought with a large enough effect; inconclusive means small, poorly fitted or top-dose-only effect, or another doubt; inactive means no such curve, though single readings can be large; an effect the other way counts as inactive or inconclusive.

SMILES	AMA1 RON2 block	SARS PLpro yeast	Pf growth 48h	Pf growth 96h	Shiga inhibitor	Cycloheximide cs
Cc1ccc(NC(=O)/C(=C\c2cccs2)NC(=O)c2ccccc2)cc1	0%	1%	?	7.4µM*	-1	-2
N/C(=N\C(=S)Nc1ccccc1)c1ccccc1	73%	2%	220%	434%	99*	40*
CCn1c(COc2ccccc2)nnc1SCC(=O)CC(=O)Nc1ccccc1OC	7%	3%	13µM*	7.4µM*	-7	8
C=CCn1c(C)cc(-c2csc(NC(=O)C3=COCCO3)n2)c1C	8%	-2%	5.2µM*	?	/	/
CC(C)(C)SCCNC(=O)c1ccccc1	7%	2%	/	49%	37	37*
CC(C)(C)OC(=O)NCCCC[C@@H](C(=O)NCCCCCCCCCCC(=O)N1CCN(C(=O)OC(C)(C)C)CC1)n1cc(CCO)nn1	13%	6%	1.9µM*	2.6µM*	/	/
CCN(CC)C(C)C#CCC(c1ccccc1)c1ccccc1 (stereo not drawn)	/	-10%	?	?	1	-4
CC1(C)CC(=O)C/C(=N/Nc2nc3ccccc3s2)C1	56%	-1%	?	?	43*	40*
CCOC(=O)C1=C(C)N=c2s/c(=C\c3ccncc3)c(=O)n2C1c1ccc2c(c1)OCO2 (stereo not drawn)	-13%	1%	4.1µM*	-2%	-13	-3
CC1CC(C)(C)NC(=S)N1CCCC(=O)Nc1ccc(F)c(F)c1 (stereo not drawn)	2%	3%	-17%	?	-24	-2
CCN(CC)S(=O)(=O)c1cc(C(=O)OCC(=O)Nc2ccc(-c3nc4ccc(C)cc4s3)cc2)ccc1F	16%	6%	178%	198%	92*	63*
C=CCNc1oc(/C=C/c2ccccc2)nc1C#N	-9%	-9%	5%	181%	74*	37*
COc1cc(CC(NC(C)=O)C(=O)NC2CCN(C(=O)Nc3ccccc3C)CC2)cc(OC)c1 (stereo not drawn)	-2%	-1%	14%	1.7µM*	38	-2
CC1(C)OC(c2ccccc2)=C/C(=C/C=Nc2ccccc2)O1	0%	5%	?	?	35*	16*
CCOC(=O)C1=C(C)Nc2nc(SCC)[nH]c(=O)c2C1c1ccncc1 (stereo not drawn)	19%	9%	?	-62%	10	6
CC[C@H](C)[C@H](NC(=O)[C@H](Cc1ccc(O)cc1)NC(=O)[C@@H]1CCCN1C(=O)[C@@H](NC(=O)[C@@H](N)CCCCN)[C@@H](C)CC)C(=O)N[C@@H](CC(C)C)C(=O)O	/	/	/	/	2	-4
Cn1nc(C(=O)Nc2cccc(S(=O)(=O)N3CCCC3)c2)c2ccccc2c1=O	-10%	-4%	8.3µM*	9.3µM*	/	/
CCOc1ccc2nc(NC(=O)CN3C(=O)C4CCCCC4C3=O)sc2c1 (stereo not drawn)	13%	1%	37%	37%	/	/
CCOC(=O)c1ccccc1NC(=O)CN(c1ccc(OCC)cc1)S(C)(=O)=O	/	0%	12%	24%	-14	-1
C#CC[N+](CC)(CC)CC#Cc1ccccc1	5%	2%	?	?	-3	8
COc1ccc(-c2nc(CCNS(=O)(=O)c3ccc4c(c3)OCCO4)cs2)cc1	-9%	-16%	-13%	?	11	0
CC1CCN(C(=O)C2CCCN2S(=O)(=O)c2ccc(Cl)cc2)CC1 (stereo not drawn)	-7%	4%	-5%	?	9	7
CSCc1ccc(C(=O)NC(C)c2cnn(-c3ccccn3)c2C)o1 (stereo not drawn)	1%	1%	-16%	?	48*	24*
COc1ccc(-c2c(C3C4C=CCCC4(C)C(=O)N3Cc3ccccc3)ccc3ccccc23)cc1OC (stereo not drawn)	/	/	/	/	10	9
CCCCOC(=O)Nc1ccc(S(=O)(=O)Nc2ccc([N+](=O)[O-])cc2)cc1	-4%	12%	6%	48%	20	5
O=C(CN(Cc1ccc(Cl)cc1)C(=O)c1csnn1)NCc1ccccc1	-1%	-2%	0%	4%	-7	-2
Clc1ccc(COn2nnc3ccccc32)c(Cl)c1	13%	/	12%	/	109*	44*
O=C(CSc1nnc(-c2ccccc2F)n1C1CC1)N1CCCC1	-3%	/	/	/	/	/
COc1ccccc1C(=O)NCCOc1ccc(C(C)(C)C)cc1	24%	-3%	?	15µM*	-5	1
CC(=O)C1=C(C)Nc2ncnn2C1c1ccc(Cl)cc1 (stereo not drawn)	-10%	3%	-1%	?	-11	-4
